According to PubChem BioAssay:
Values joined by “and” are separate entries in the source; they are usually repeats but may differ in a detail not shown here. Equal entries are not always repeated. Results filed as inconclusive are left out. For part of these data: Entries with a potency or affinity are not part of this list. Active and inactive are the calls of the source. Unless noted, how the calls were made is not given here.

Tests used:
[1] = polyglutamine-triggered caspase-3 activation inhibitors, cell-based (AID 1583); settings: polyglutamine-induced caspase-3 activation, cell assay; stronger effect = higher value;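 tested at 10 µM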
[2] = suppressors of polyQ aggregation in yeast, 75Q-TubU reporter (AID 1593); settings: Yeast 75Q polyglutamine aggregation reporter
[3] = rescue of polyQ-huntingtin neuronal dysfunction in worms, whole organism, C. elegans mechanosensory neurons, N-terminal huntingtin (AID 1599); settings: touch response, stronger effect = higher value
[4] = inhibitors of mitochondrial cytochrome c release, biochemical, purified mitochondria (AID 1603); settings: stronger effect = lower value;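 further: mouse liver mitochondria challenged with calcium chloride; signal normalized to the plate average as 100%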
[5] = inhibitors of polyQ protein aggregation (AID 1604); settings: polyglutamine-induced protein aggregation inhibition assay; stronger effect = higher value; tested at 2.5 µM
[6] = enhancers of glutamate uptake in motor neurons, MN-1 cell line (AID 1612); settings: MN-1 motor neuron cells, stronger effect = higher value;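 further: tested at 1 µM final; 0% = mean of DMSO vehicle wells on each plate; positive means more glutamate uptake than control and negative means less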
[7] = suppressors of polyglutamine aggregation in yeast, 75Q-TubH (AID 1616); settings: S. cerevisiae 75Q-TubH polyglutamine aggregation suppression; stronger effect = higher value
[8] = circadian clock period modulators, cell-based, LOPAC library, luminescence reporter (AID 2774); settings: circadian reporter cells, at 7 µM, actives lie on both sides;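 further: values are relative to mean of DMSO wells on each plate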
[9] = hESC survival regulators, cell-based (AID 493140); settings: human embryonic stem cell survival screen; stronger effect = higher value;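 further: cells exposed to compounds for four days before counting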
[10] = test system: Hepatitis C virus NS3 helicase; assay: HCV NS3 helicase inhibitors, primary screen, biochemical, fluorescence polarization, LOPAC1280 library (AID 687035; in the data active means inhibition above about 37%); settings: Purified HCV NS3 helicase, Cy5-dT15 ssDNA binding fluorescence polarization; stronger effect = higher value; concentration not given here
[11] = Cy5 fluorescence quenching or enhancement artefacts, artefact control for HCV NS3 helicase inhibitor project, biochemical, LOPAC1280 (AID 687037); settings: Cy5-DNA-NS3h complex fluorescence interference counterscreen
[12] = Cy5 fluorescence interference with SSB-bound oligo, artefact control for HCV NS3 helicase inhibitor project, biochemical, NIH Clinical Collection, E. coli SSB (AID 743268)
[13] = test system: Hepatitis C virus NS3 helicase; assay: HCV NS3 helicase inhibitors, primary screen, biochemical, fluorescence polarization, NIH Clinical Collection (AID 743270); settings: NS3 helicase binding to Cy5-dT15 DNA, stronger effect = higher value, concentration not given here
[14] = biological target: Single-stranded DNA-binding protein (Escherichia coli (strain K12)) (UniProt P0AGE0); assay: E. coli SSB displacement from DNA, counter-screen for HCV NS3 helicase inhibitor project, biochemical, fluorescence polarization, NIH Clinical Collection (AID 743271; in the data active means inhibition above about 28%); settings: stronger effect = higher value, concentration not given here
[15] = fluorescence interference in NS3h assay format, artefact control for HCV NS3 helicase inhibitor project, biochemical, NIH Clinical Collection (AID 743272); settings: fluorescence interference counterscreen, stronger effect = lower value;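 further: HCV NS3 helicase with a Cy5 labelled single stranded DNA probe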
[16] = test system: Neuropilin-2 / VEGF-C interaction (human); assay: inhibitors of NRP2–VEGF-C binding, biochemical, microplate binding format, z-score (AID 743281); settings: microplate NRP2/VEGF-C binding assay; stronger effect = lower value
[17] = stimulators of nuclear beta-catenin in C2C12, primary screen, imaging, WNT3A-conditioned medium, mouse C2C12, NPC library (AID 1117326; in the data active means nuclear beta-catenin stimulation mostly above about 4.2%, no sharp cut-off; inactive means mostly below about 10%); settings: stronger effect = higher value
[18] = stimulators of insulin release from INS-1E, primary screen, cell-based, 5 mM glucose, NPC library (AID 1117329;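 active means compound raises insulin release from rat beta cells at 5 mM glucose, no numeric limit stated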); settings: rat INS-1E insulin secretion, at 10 µM, stronger effect = higher value
[19] = growth inhibition of GSK3B-pretreated HCT116 cells – cell-based, CellTiter-Glo, 0.2 to 20 µM (AID 1117336;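 active means compounds lowering colon cancer cell viability after pretreatment blocking the GSK3B kinase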); settings: HCT116 viability after GSK3B inhibitor, at 20 µM, stronger effect = higher value
[20] = inhibition of endothelial tube formation, primary screen, imaging, VEGF stimulated, CD31 staining, tube area, NPC library (AID 1117340;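 active means compound that reduces growth-factor-driven endothelial tube area in a mixed cell culture, no cutoff stated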); settings: VEGF-stimulated ADSC/ECFC co-culture, at 10 µM, stronger effect = higher value
[21] = glucagon-like peptide 1 release enhancers, primary assay, NCI-H716 cell line, NPC library (AID 1117341;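 active means compound raises GLP1 secretion from the human gut endocrine cells, with no numeric limit stated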); settings: NCI-H716 cells, at 10 µM, stronger effect = higher value
[22] = HCT116 colon cancer cell growth inhibition, primary screen, CellTiter-Glo luminescence, NPC library (AID 1117342;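 active means compounds that lower survival of HCT116 colon cancer cells in the luminescence readout, no numeric limit stated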); settings: at 20 µM (top of the series)
[23] = CellTiter-Glo luminescent readout of SW480 viability loss, NPC library primary (AID 1117343;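 active means compounds that lower viability of the colon cancer cells in the luminescence readout, with no numeric limit stated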); settings: CellTiter-Glo luminescence; at 20 µM (top of the series)
[24] = decreased DLD-1 cellular survival, CellTiter-Glo luminescent readout, NPC compound collection, primary HTS (AID 1117346;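 active means compounds that lower survival of DLD-1 colon cancer cells in the luminescence readout, no cutoff given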); settings: DLD-1 viability, CellTiter-Glo luminescence; at 20 µM (top of the series)
[25] = biological target: 6-phosphogluconate dehydrogenase, decarboxylating (Homo sapiens) (UniProt P52209); assay: 6PGD enzyme inhibitors, primary screen, biochemical, human, recombinant enzyme, NADPH absorbance (AID 1159550;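 active means at least 20% inhibition of 6-phosphogluconate dehydrogenase activity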); settings: recombinant 6PGD, NADPH absorbance 341 nm; at 10 µM; stronger effect = higher value
6-phosphogluconate dehydrogenase, decarboxylating (Homo sapiens), sequence (P52209 whole entry, looked up): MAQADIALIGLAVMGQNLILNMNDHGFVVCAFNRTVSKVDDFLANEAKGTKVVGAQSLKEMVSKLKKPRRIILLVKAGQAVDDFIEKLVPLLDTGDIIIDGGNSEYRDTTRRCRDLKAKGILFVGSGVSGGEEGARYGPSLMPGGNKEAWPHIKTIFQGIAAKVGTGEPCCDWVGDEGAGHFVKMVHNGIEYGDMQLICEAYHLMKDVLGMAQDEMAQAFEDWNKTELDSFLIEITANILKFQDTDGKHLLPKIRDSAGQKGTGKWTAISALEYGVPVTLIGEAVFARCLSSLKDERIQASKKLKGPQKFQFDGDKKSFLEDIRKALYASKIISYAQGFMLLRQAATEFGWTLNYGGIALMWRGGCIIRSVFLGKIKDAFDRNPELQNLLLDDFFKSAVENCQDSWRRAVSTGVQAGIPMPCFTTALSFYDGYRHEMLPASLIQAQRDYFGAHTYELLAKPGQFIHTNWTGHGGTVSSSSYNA

[26] = modulation of C. elegans fzo-1 (AID 1259413);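 further: fzo-1 mutant C. elegans worms in liquid wells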; settings: C. elegans fzo-1 modulator screen, mean read-out; stronger effect = higher value
[27] = differential killing of epithelial or mesenchymal cells, primary screen, imaging, PC-3E GFP, TEM4-18 mCherry, co-culture (AID 1345086;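 active means compounds killing one labelled cell type while sparing the other, by normalised counts and ratio limits, not self-fluorescent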;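 further: cells exposed to compound for 72 h before imaging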;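 on red/green cell ratio (normalised): normalised mesenchymal count divided by normalised epithelial count so high means epithelial killing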); settings: imaging cell counts, at 1 µM
[28] = growth inhibition of DIPG glioma cells, dose response, cell-based, SU-DIPG-XVII, MIPE5.0, CellTiter-Glo, qHTS (AID 1347060; cut-off not given, nearly all actives have AC50 up to about 26 µM;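 further: cells exposed to compound for 48 hours before viability readout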); settings: SU-DIPG-XVII viability, CellTiter-Glo ATP luminescence
[29] = growth inhibition of DIPG glioma cells, dose response, cell-based, SU-DIPG-XIII, MIPE4.0, CellTiter-Glo, qHTS (AID 1347061; cut-off not given, nearly all actives have AC50 up to about 37 µM;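 further: cells exposed to compound for 48 hours before readout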); settings: SU-DIPG-XIII viability, CellTiter-Glo ATP luminescence
[30] = growth inhibition of DIPG glioma cells, dose response, cell-based, JHH-DIPG-1, MIPE4.0, CellTiter-Glo, qHTS (AID 1347062; cut-off not given, nearly all actives have AC50 up to about 27 µM;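 on AC50: cells exposed to compound for two days before readout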); settings: JHH-DIPG-1 viability, CellTiter-Glo ATP luminescence
[31] = growth inhibition of DIPG glioma cells, dose response, cell-based, SU-DIPG-IV, MIPE4.0, CellTiter-Glo, qHTS (AID 1347063; cut-off not given, nearly all actives have AC50 up to about 30 µM;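 further: compound exposure lasted 48 hours before the viability readout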); settings: SU-DIPG-IV viability, CellTiter-Glo ATP luminescence
[32] = growth inhibition of DIPG glioma cells, dose response, cell-based, SU-DIPG-XIII, MIPE5.0, CellTiter-Glo, qHTS (AID 1347064; cut-off not given, nearly all actives have AC50 up to about 23 µM;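 on AC50: cells exposed to compound for 48 hours before the viability read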); settings: SU-DIPG-XIII viability, CellTiter-Glo ATP luminescence
[33] = SU-DIPG-VI glioma cell viability, MIPE4.0 library, CellTiter-Glo luminescence, qHTS (AID 1347066; cut-off not given, nearly all actives have AC50 up to about 30 µM;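 further: cells exposed to compound for 48 hours before readout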); settings: CellTiter-Glo ATP luminescence
[34] = JHH-DIPG-1 glioma cell viability, MIPE5.0 library, CellTiter-Glo luminescence, qHTS (AID 1347067; cut-off not given, nearly all actives have AC50 up to about 26 µM;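 further: cells exposed to compound for 48 hours before readout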); settings: JHH-DIPG-1 glioma viability, CellTiter-Glo ATP luminescence
[35] = SU-DIPG-XXV glioma cell viability, MIPE5.0 library, qHTS (AID 1347068; cut-off not given, nearly all actives have IC50 up to about 30 µM;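 on IC50: cells exposed to compound for 48 hours before viability readout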)
[36] = phospholipid biosynthesis inhibitors in animal cells, primary screen, cell-based, LOPAC library, screen 4 (AID 1347384); settings: phospholipid biosynthesis inhibition screen, at 10 µM
[37] = survival rescue of mitochondrial mutant cells in low glucose, primary screen, MELAS cybrids, Rieske KO mouse fibroblasts, CellTiter-Glo (AID 1508586;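 active means mean z-score across replicates of 1.96 or higher in either the MELAS or the Rieske mutant cell line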;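 further: z relative to plate mean and SD of compound and empty wells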)
[38] = biological target: NAD(+) hydrolase SARM1 (Homo sapiens) (UniProt Q6SZW1); assay: SARM1 TIR NADase inhibitors, cell lysate, NAD-Glo luminescence (AID 1508614;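 active means compound whose remaining NAD level is above about 45 nM, limit read from the data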); settings: SAM-TIR HEK293T lysate NADase, at 1 µM, stronger effect = higher value
NAD(+) hydrolase SARM1 (Homo sapiens), sequence (Q6SZW1 whole entry, looked up, the tested form may be a part): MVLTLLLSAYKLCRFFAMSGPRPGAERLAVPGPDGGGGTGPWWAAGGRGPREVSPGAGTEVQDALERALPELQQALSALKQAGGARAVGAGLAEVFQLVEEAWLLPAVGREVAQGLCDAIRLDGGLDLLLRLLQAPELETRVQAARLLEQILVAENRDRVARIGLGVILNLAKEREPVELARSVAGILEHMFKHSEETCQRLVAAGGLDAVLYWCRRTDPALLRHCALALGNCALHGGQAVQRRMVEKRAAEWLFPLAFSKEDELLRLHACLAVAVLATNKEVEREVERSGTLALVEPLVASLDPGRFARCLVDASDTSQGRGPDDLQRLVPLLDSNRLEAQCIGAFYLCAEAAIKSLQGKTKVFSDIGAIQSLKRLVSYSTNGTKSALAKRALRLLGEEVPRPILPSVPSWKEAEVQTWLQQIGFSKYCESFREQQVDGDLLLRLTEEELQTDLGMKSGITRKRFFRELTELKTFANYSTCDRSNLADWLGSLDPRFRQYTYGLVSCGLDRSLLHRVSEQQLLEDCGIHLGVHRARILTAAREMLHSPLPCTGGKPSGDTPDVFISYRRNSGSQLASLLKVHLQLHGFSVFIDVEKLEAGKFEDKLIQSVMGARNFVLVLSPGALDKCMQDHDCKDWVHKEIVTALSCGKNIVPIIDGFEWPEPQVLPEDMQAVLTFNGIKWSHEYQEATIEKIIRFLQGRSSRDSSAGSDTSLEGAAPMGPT

[39] = biological target: Mitogen-activated protein kinase 7 (Homo sapiens) (UniProt Q13164); assay: ERK5 transactivation activators in reporter cells, primary screen, cell-based, HTS (AID 1508626;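 active means luciferase signal above three times the same-plate solvent-only control wells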;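 further: luciferase driven by Gal4-ERK5 fusion binding five Gal4 sites before minimal TATA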); settings: HeLa Gal4-ERK5 transactivation, 18 h, at 5 µM, stronger effect = higher value
Mitogen-activated protein kinase 7 (Homo sapiens), sequence (Q13164 whole entry, looked up, the tested form may be a part): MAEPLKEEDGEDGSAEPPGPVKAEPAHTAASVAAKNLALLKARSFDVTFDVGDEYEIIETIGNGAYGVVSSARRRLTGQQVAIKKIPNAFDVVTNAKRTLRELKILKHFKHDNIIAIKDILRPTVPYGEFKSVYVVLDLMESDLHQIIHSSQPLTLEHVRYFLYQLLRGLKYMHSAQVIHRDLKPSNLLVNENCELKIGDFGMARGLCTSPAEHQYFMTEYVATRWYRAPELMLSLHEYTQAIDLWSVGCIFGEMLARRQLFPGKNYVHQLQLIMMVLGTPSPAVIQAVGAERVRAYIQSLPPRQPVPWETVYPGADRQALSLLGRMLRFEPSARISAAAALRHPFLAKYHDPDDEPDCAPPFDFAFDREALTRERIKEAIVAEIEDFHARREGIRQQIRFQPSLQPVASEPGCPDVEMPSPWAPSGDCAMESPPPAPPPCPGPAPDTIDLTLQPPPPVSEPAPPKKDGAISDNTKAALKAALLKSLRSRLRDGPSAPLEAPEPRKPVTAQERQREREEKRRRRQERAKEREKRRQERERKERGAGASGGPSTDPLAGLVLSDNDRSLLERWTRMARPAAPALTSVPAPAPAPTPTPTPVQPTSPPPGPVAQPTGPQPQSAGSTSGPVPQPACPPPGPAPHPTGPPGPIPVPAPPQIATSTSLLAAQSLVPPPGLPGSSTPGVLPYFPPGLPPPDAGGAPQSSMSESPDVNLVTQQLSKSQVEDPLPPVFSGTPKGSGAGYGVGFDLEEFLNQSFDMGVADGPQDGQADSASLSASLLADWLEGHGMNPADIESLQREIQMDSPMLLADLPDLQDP

[40] = viability rescue of complex I mutant cybrids, primary screen, cell-based, galactose medium, ATP luminescence (AID 1645843;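 active means z-score of at least 1.8 in each of two replicates, scored against plate mean and spread of sample wells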;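 further: positive z means more ATP and so rescue of galactose-driven cybrid death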); settings: complex I mutant cybrid cells, 72 h, stronger effect = higher value
[41] = liver-stage malaria parasite growth inhibition, primary screen, cell-based, HepG2, luciferase luminescence, HepG2 viability (AID 624349; in the data active means parasite load remaining mostly below about 12%, no sharp cut-off; inactive means mostly above about 10%;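 further: 100% = mean of DMSO negative control wells on the same plate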); settings: P. berghei liver stage in HepG2, luciferase luminescence, concentration not given here; parasite load remaining: stronger effect = lower value; viability: measured here: HepG2 viability without parasites
[42] = viability loss in pontine glioma line – cell-based, SU-DIPG-XXV, MIPE5.0, CellTiter-Glo, qHTS, dose response (AID 1347065; cut-off not given, nearly all actives have AC50 up to about 26 µM;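 further: cells exposed to compound for 48 hours before ATP readout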); settings: CellTiter-Glo ATP luminescence
[43] = sensitizers of A549 cells to miR-34 induction, primary screen, imaging, A549 dox-inducible miR-34, nuclei and caspase counts (AID 1347080;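 active means compounds whose cell count with miR-34 switched on is under 0.7 times the count with it off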); settings: A549 miR-34 inducible, Hoechst nuclei count, 48 h
F380Y = assay: modulators of BK channel variants, profiling panel, selectivity assay, cell-based, U2OS BacMam, thallium flux, beta subunits (AID 1259406;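 active means thallium flux through the channel raised or lowered by more than 3 SD from vehicle-only wells, actives on both sides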;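 further: initial slope of Thallos dye fluorescence rise after thallium is added; log ratio against the mean of 0.3% DMSO vehicle wells on the same plate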); settings: at 30 µM
F380Y/beta1 = assay: as above; settings: at 30 µM
F380Y/beta2Delta = assay: as above; settings: at 30 µM
F380Y/beta4 = assay: as above; settings: at 30 µM
[44] = biological target: Calcium-activated potassium channel subunit alpha-1 (Homo sapiens) + Leucine-rich repeat-containing protein 26 (Homo sapiens) (UniProt Q12791+Q2I0M4); assay: as above; settings: F380Y/Slo1WT/gamma1, at 30 µM
Calcium-activated potassium channel subunit alpha-1 (Homo sapiens) + Leucine-rich repeat-containing protein 26 (Homo sapiens), sequence (Q2I0M4 whole entry, looked up, one chain of several): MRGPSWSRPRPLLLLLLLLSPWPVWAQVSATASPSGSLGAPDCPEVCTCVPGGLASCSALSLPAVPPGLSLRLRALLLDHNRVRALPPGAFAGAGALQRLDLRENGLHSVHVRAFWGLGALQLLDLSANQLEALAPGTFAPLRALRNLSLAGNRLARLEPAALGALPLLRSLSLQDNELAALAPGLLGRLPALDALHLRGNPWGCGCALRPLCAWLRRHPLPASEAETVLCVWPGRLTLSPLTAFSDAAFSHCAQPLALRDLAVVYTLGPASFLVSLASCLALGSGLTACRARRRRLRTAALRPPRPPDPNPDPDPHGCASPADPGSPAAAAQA

R275C = assay: as above; settings: at 30 µM
R275C/beta1 = assay: as above; settings: at 30 µM
R275C/beta2Delta = assay: as above; settings: at 30 µM
R275C/beta4 = assay: as above; settings: at 30 µM
R275C/Slo1WT/beta2 = assay: as above; settings: at 30 µM

CCCCc1oc2ccccc2c1C(=O)c1cc(I)c(OCCN(CC)CC)c(I)c1
-0.303: aggregation suppression score [7]
0.17: rescue above control [3]
-1.49: score [2]
inactive: period change [8] 0.145 h | survival [9] 3.5 | inhibition [10] 0% | fluorescence ratio (interference) [11] 0.9 | fluorescence ratio [12] 0.96 | inhibition [13] -1.97% | inhibition [14] 1.97% | fluorescence ratio [15] 0.95 | z-score [16] -0.442 | insulin secretion stimulation [18] 0.6% | GLP1 secretion stimulation [21] 3.9% | inhibition [25] 7.85% | mean signal [26] 244 | red/green cell ratio (normalised) ([27]; actives lie on both sides, counts scaled to control wells, 1 = unselective) 1.08 | outcome [36] | z-score ([37]; MELAS cybrid survival, CellTiter-Glo 48 h, stronger effect = higher value) -0.425 and -1.46 and 0.238 | remaining NAD [38] 10 nM | luciferase signal [39] 44 AU | z-score [40] -1.52 and -1.44 and -1.87
1.1: normalised cell number ([27]; measured here: mesenchymal TEM4-18 mCherry cell survival)
18.6%: inhibition [1]
1.02: normalised cell number ([27]; measured here: epithelial PC-3E GFP cell survival)
0.8%: nuclear beta-catenin stimulation ([17]; stimulation, at 2 µM)
0.341 and -0.317 and -0.0304: z-score ([37]; Rieske KO mouse fibroblast survival, CellTiter-Glo 72 h)
active: nuclear beta-catenin stimulation ([17]; at 10 µM) 71.4% | viability decrease [19] 103% | tube area decrease [20] 110% | inhibition of viability [22] 102% | viability decrease (inhibition) [23] 129% | viability decrease (inhibition) [24] 105% | AC50 [28] 13.2 µM | AC50 [29] 7.43 µM | AC50 [30] 23.5 µM | AC50 [31] 1.05 µM | AC50 [32] 13.2 µM | AC50 [33] 23.5 µM | AC50 [34] 16.6 µM | IC50 [35] 23.5 µM
11.2%: glutamate uptake change [6]
0.79: cytochrome c release ratio [4]
28.8%: inhibition of aggregation [5]

CC(=O)OCC(=O)[C@@]1(O)CC[C@H]2[C@@H]3CCC4=CC(=O)C=C[C@]4(C)[C@H]3[C@@H](O)C[C@@]21C
0%: nuclear beta-catenin stimulation ([17]; stimulation, at 2 µM)
8020: cell count ([43]; measured here: total cells with miR-34 induction, stronger effect = lower value)
8180: cell count ([43]; measured here: total cells without miR-34 induction)
90.8%: viability [41]
inactive: parasite load remaining [41] 83.8% | fluorescence ratio [12] 0.95 | inhibition [13] -5% | inhibition [14] -0.48% | fluorescence ratio [15] 0.91 | nuclear beta-catenin stimulation ([17]; at 10 µM) 1.2% | insulin secretion stimulation [18] 1% | viability decrease [19] 6.6% | tube area decrease [20] 5.5% | GLP1 secretion stimulation [21] 1.2% | inhibition of viability [22] -4.6% | viability decrease (inhibition) [23] -9.3% | viability decrease (inhibition) [24] -10.8% | inhibition [25] 20% | outcome [29] | outcome [30] | outcome [32] | outcome [42] | outcome [33] | outcome [34] | outcome [35] | fold change ([43]; stronger effect = lower value, cell number ratio, induced over uninduced) 0.981 | remaining NAD [38] 10 nM | luciferase signal [39] 60 AU | z-score [40] 0.085 | log fold change Tl+ flux (F380Y) 0.0438 | log fold change Tl+ flux (F380Y/beta1) 0.0202 | log fold change Tl+ flux (F380Y/beta2Delta) -0.0297 | log fold change Tl+ flux (F380Y/beta4) 0.0608 | log fold change Tl+ flux [44] 0.072 | log fold change Tl+ flux (R275C) -0.0254 | log fold change Tl+ flux (R275C/beta1) 0.0604 | log fold change Tl+ flux (R275C/beta2Delta) 0.0146 | log fold change Tl+ flux (R275C/beta4) 0.0243 | log fold change Tl+ flux (R275C/Slo1WT/beta2) 0.0458
0.792: fold change ([43]; measured here: relative caspase fold change +Dox/-Dox)
